Compound activity as filed in PubChem.
Autofluor counter – flagged as autofluorescent in microsphere protease counterscreen; compound autofluorescence counterscreen, microsphere flow cytometry; hits give high values; AID 624483; fluorescence intensity (no concentration beside the values); 360,000 tested, 3.1% active; in the data active = fluorescence intensity above about 16000; inconclusive = no clear call, values can overlap the other calls
VHR inh abs – blocks human VHR1 dual specificity phosphatase. P51452. recombinant VHR phosphatase, pNPP absorbance. 290,000 tested, 0.52% active. inhibition, % at 13.3 µM; in the data active = inhibition above about 50%
BoNT-F LC inh – blocks Botulinum neurotoxin F light chain protease; AID 588497; Multiplex microsphere protease cleavage assay, flow cytometry; inhibition, % at 10 µM; 360,000 tested, 0.22% active; in the data active = inhibition above about 35%, passing the limit was not always enough; inconclusive = no clear call, values can overlap the other calls
BoNT A protease – blocks Botulinum neurotoxin A light chain protease; multiplex microsphere protease substrate cleavage, flow cytometry; inhibition, % at 10 µM; 360,000 tested, 0.17% active; AID 588499
MazEF act – MazEF (E. coli) toxin RNase activation; P0AE70; FAM/BHQ RNA-DNA oligo cleavage fluorescence, 5 h; activation, % at 20 µM; 350,000 tested, 0.32% active; in the data active = activation above about 50%
Anthrax LF inh2 – inhibitors of Bacillus anthracis lethal factor protease; P15917; multiplex microsphere protease cleavage assay, LF; inhibition, % at 10 µM; 360,000 tested, 0.12% active
Target sequence (P15917 whole entry, looked up): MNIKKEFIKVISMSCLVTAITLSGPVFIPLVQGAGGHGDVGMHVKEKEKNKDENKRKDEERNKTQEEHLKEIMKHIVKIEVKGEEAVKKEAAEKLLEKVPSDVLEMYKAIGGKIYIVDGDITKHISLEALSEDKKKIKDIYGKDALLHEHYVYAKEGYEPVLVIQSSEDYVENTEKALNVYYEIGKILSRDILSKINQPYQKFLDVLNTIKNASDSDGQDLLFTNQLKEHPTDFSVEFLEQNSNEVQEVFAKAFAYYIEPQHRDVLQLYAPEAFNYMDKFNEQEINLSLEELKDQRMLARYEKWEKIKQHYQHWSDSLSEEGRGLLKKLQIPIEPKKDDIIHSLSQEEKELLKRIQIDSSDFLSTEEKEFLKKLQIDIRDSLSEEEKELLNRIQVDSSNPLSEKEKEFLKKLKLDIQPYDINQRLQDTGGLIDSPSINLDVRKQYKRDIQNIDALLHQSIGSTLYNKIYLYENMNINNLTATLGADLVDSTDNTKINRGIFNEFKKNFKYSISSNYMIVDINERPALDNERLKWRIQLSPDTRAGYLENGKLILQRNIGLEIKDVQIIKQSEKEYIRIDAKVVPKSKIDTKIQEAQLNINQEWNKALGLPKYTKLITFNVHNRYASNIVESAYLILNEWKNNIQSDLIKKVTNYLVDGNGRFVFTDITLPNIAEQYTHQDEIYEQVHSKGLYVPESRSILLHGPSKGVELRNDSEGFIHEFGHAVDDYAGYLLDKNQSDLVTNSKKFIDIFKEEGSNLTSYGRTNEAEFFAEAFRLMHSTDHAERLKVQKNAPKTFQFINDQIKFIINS
Hits are given with their value. Sampled rows, rich in hits. Any-hit rate of the full collection: about 4%. Cut-off read from the data, not from the text of the source, unless noted: active = inhibition above about 30%; inconclusive = no clear call, values can overlap the other calls; inactive = below that.

`O=C(CNC(=O)c1cccc(F)c1)OCC(=O)N1CCCCC1` gave Autofluor counter inactive, VHR inh abs 51, BoNT-F LC inh inactive, BoNT A protease inactive, MazEF act inactive and Anthrax LF inh2 inactive.
Screening N#C/C(=C\c1ccncc1)C(N)=O returned Autofluor counter inactive, VHR inh abs inactive, BoNT-F LC inh inactive, BoNT A protease inactive, MazEF act inactive and Anthrax LF inh2 inactive.
For COc1cccc(C(=O)Nc2c(C(N)=O)oc3ccccc23)c1 the results were Autofluor counter inactive, VHR inh abs inactive, BoNT-F LC inh inactive, BoNT A protease inactive, MazEF act inactive and Anthrax LF inh2 inactive.
Cc1ccc(N=Cc2cc(C)n(C3CCCC3)c2C)cc1 was read as Autofluor counter inactive, VHR inh abs inactive, BoNT-F LC inh inactive, BoNT A protease inactive, MazEF act inactive and Anthrax LF inh2 inactive.
`CCN1C(=O)CSc2ccc(C(=O)NCc3ccco3)cc21` gave Autofluor counter 16140, VHR inh abs inactive, BoNT-F LC inh inactive, BoNT A protease inactive, MazEF act inactive and Anthrax LF inh2 inactive.
CCN1CCN(c2nc3sc4c(c3c(=O)n2-c2ccc(OC)cc2)CCCCC4)CC1 was read as Autofluor counter 16947, VHR inh abs inactive, BoNT-F LC inh inactive, BoNT A protease inactive, MazEF act inactive and Anthrax LF inh2 inactive.
O=C(Nc1c(Cl)cc(Cl)cc1C(=O)NCCN1CCOCC1)c1ccc(Cl)cc1Cl was read as Autofluor counter 16191, VHR inh abs inactive, BoNT-F LC inh inactive, BoNT A protease inactive, MazEF act inactive and Anthrax LF inh2 inactive.
For Cc1cc(C)cc(NC(=O)c2ccc(CSc3nnnn3C)cc2)c1 the results were Autofluor counter inactive, VHR inh abs inactive, BoNT-F LC inh inactive, BoNT A protease inactive, MazEF act inactive and Anthrax LF inh2 inactive.
CC(Sc1nc2ccccc2[nH]1)C(=O)O (stereo not drawn) was read as Autofluor counter 23428, VHR inh abs inactive, BoNT-F LC inh inactive, BoNT A protease inactive, MazEF act inactive and Anthrax LF inh2 inactive.
`CNC(=O)C1CC(=O)N(Cc2ccccc2)C(=Nc2ccc(OC)cc2)S1` (stereo not drawn) gave Autofluor counter 23832, VHR inh abs inactive, BoNT-F LC inh inactive, BoNT A protease inconclusive, MazEF act inactive and Anthrax LF inh2 inactive.
For COc1cc(C2c3c(n[nH]c3C)C(=O)N2c2ccc(C)cc2)ccc1O (stereo not drawn) the results were Autofluor counter inactive, VHR inh abs inactive, BoNT-F LC inh inactive, BoNT A protease inactive, MazEF act inactive and Anthrax LF inh2 inactive.
Cc1cc(C(=O)N2CCC(C(N)=O)CC2)c(C)o1 was read as Autofluor counter inactive, BoNT-F LC inh inactive, BoNT A protease inactive, MazEF act inactive and Anthrax LF inh2 inactive.
CCOC(=O)COc1c(Br)cc(C2NC(=O)NC(C)=C2C(C)=O)cc1OC (stereo not drawn) was read as Autofluor counter inactive, VHR inh abs inactive, BoNT-F LC inh inactive, BoNT A protease inactive, MazEF act inactive and Anthrax LF inh2 inactive.
For COc1cc([N+](=O)[O-])cc(CN2CCCCC2)c1O the results were Autofluor counter 16919, VHR inh abs inactive, BoNT-F LC inh inactive, BoNT A protease inconclusive, MazEF act inactive and Anthrax LF inh2 inactive.
Screening COc1ccc(/C=N/N2CCN(c3ccccc3OC)CC2)cc1OC returned Autofluor counter 16494, VHR inh abs inactive, BoNT-F LC inh inactive, BoNT A protease inconclusive, MazEF act inactive and Anthrax LF inh2 inactive.
`COCCNC(=O)CN(c1ccc(C)cc1)S(=O)(=O)c1ccc(SC)cc1` gave Autofluor counter inactive, VHR inh abs inactive, BoNT-F LC inh inactive, BoNT A protease inactive, MazEF act inactive and Anthrax LF inh2 inactive.
For COC(=O)c1cc(NC(=O)Cc2ccccc2[N+](=O)[O-])cc(C(=O)OC)c1 the results were Autofluor counter 18194, VHR inh abs inactive, BoNT-F LC inh inactive, BoNT A protease inactive, MazEF act inactive and Anthrax LF inh2 inactive.
`Cn1c(=O)n(C)c2cc(NS(=O)(=O)c3ccc(Cl)s3)ccc21` gave Autofluor counter inactive, VHR inh abs inactive, BoNT-F LC inh inactive, BoNT A protease inactive, MazEF act inactive and Anthrax LF inh2 inactive.
COc1ccc(-n2c(SCC(=O)N3CCCCC3)nc(O)cc2=O)cc1 was read as Autofluor counter 21636, VHR inh abs inactive, BoNT-F LC inh inactive, BoNT A protease inactive, MazEF act inactive and Anthrax LF inh2 inactive.
Screening O=C(N/N=C/c1ccc(OC(=O)c2cccs2)cc1)c1ccccn1 returned Autofluor counter inactive, VHR inh abs 53, BoNT-F LC inh inactive, BoNT A protease inactive, MazEF act inactive and Anthrax LF inh2 inactive.
Screening C=CCn1c(SCC(=O)NNC(=O)Nc2cccc(Cl)c2)nnc1-c1ccccc1 returned Autofluor counter inactive, VHR inh abs inactive, BoNT-F LC inh inactive, BoNT A protease inactive, MazEF act inactive and Anthrax LF inh2 inactive.
Nn1c(SCC(=O)NC2CCCCC2)nnc1-c1ccccc1 was read as Autofluor counter inactive, VHR inh abs inactive, BoNT-F LC inh inactive, BoNT A protease inactive, MazEF act inactive and Anthrax LF inh2 inactive.
Screening O=C(CCS(=O)(=O)c1ccccc1)Nc1cccc(-c2nc3ccccc3s2)c1 returned Autofluor counter inactive, VHR inh abs inactive, BoNT-F LC inh inactive, BoNT A protease inactive, MazEF act inactive and Anthrax LF inh2 inactive.
`NC(=O)c1c(-c2ccccc2)oc2ccc(O)cc12` gave Autofluor counter 22271, VHR inh abs inactive, BoNT-F LC inh inactive, BoNT A protease inactive, MazEF act inactive and Anthrax LF inh2 inactive.
`CCOc1ccccc1NC(=O)CN1C(=O)C(C)SC(C)C1=O` (stereo not drawn) gave Autofluor counter inactive, VHR inh abs inactive, BoNT-F LC inh inactive, BoNT A protease inactive, MazEF act inactive and Anthrax LF inh2 inactive.
For O=S1(=O)[C@H]2C[C@@H]3C=C[C@@]2(CN1Cc1cccc(C(F)(F)F)c1)O3 the results were Autofluor counter inactive, VHR inh abs inactive, BoNT-F LC inh inactive, BoNT A protease inactive, MazEF act inactive and Anthrax LF inh2 inactive.
Cc1cc(C)c2c(c1)-c1cc(C)nn1C(c1ccc3c(c1)OCO3)N2 (stereo not drawn) was read as Autofluor counter 24496, VHR inh abs 56, BoNT-F LC inh inactive, BoNT A protease inconclusive, MazEF act inactive and Anthrax LF inh2 inactive.
For Cc1cccc(NC(=O)CCNC(=O)c2ccccc2Cl)n1 the results were Autofluor counter inactive, VHR inh abs inactive, BoNT-F LC inh inactive, BoNT A protease inactive, MazEF act inactive and Anthrax LF inh2 inactive.
Cc1ccc(S(=O)(=O)Nc2ccc3ccccc3c2)cc1 was read as Autofluor counter inactive, BoNT-F LC inh inactive, BoNT A protease inactive, MazEF act inactive and Anthrax LF inh2 inactive.
For Cc1cc(-n2c(=O)c(C#N)cc3c(=O)n4ccccc4nc32)no1 the results were Autofluor counter inactive, VHR inh abs inactive, BoNT-F LC inh inactive, BoNT A protease inactive, MazEF act inactive and Anthrax LF inh2 inactive.
`Cc1cc(-c2nc3ccccc3s2)ccc1N` gave Autofluor counter inactive, BoNT-F LC inh inactive, BoNT A protease inactive, MazEF act inactive and Anthrax LF inh2 inactive.
`Cc1cc(S(=O)(=O)NCc2ccco2)c(C)s1` gave Autofluor counter inactive, VHR inh abs inactive, BoNT-F LC inh inactive, BoNT A protease inactive, MazEF act inactive and Anthrax LF inh2 inactive.
